Compounds without any hit were thinned out: in the full panel of roughly 83,000, 20% have a hit.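 Treatment: one concentration, 48 hours, 96-well format. Scoring: percent growth, with anything below 10 considered active.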 Values without a mark were called inactive. Calls of active or inactive are those of the source.

Test systems include HCT-15 colon; HT29 colon; SNB-75 CNS; SNB-19 CNS; U251 CNS; PC-3 prostate; SK-MEL-5 melanoma; UACC-62 melanoma; LOX IMVI melanoma; SK-MEL-28 melanoma.
What all share (experiment): NCI-60 one-dose screen, 48 h (100 = growth as untreated, 0 = no growth, -100 = all killed)
Details in all cases: 10 µM unless noted

Turning to `CC1=NC(c2ccc(Cl)cc2)C2=C(N1)/C(=C/c1ccc(Cl)cc1)CCC2` (stereo not given), the growth with HCT-15 colon is 79.8%; in the test on HT29 colon it was 54.4%; in the test with SNB-75 CNS, 86.6%; with SNB-19 CNS it was 102%; in the test on U251 CNS, 66%; with PC-3 prostate it was 89.1%. The growth in the test on SK-MEL-5 melanoma is 84.9%; with UACC-62 melanoma, 83.3%; in the test on LOX IMVI melanoma it was 36.8%; in the test on SK-MEL-28 melanoma, 93.9%.

For the compound `CC(C)N=C1CCCC1C(=S)SSC(=S)C1CCCC1=NC(C)C` (stereo not given), the growth is 54.6% in the test with HCT-15 colon; 79.1% in the test with HT29 colon; 74.3% in the test with SNB-75 CNS; 83.5% in the test on SNB-19 CNS; 50.3% in the test with U251 CNS; 47.4% with PC-3 prostate. Also, the growth is 81.6% in the test with SK-MEL-5 melanoma, 75% with UACC-62 melanoma, 50.9% with LOX IMVI melanoma and 81% in the test on SK-MEL-28 melanoma.

Regarding `COC(=O)c1cc(Cl)cc([N+](=O)[O-])c1O`, the growth with HCT-15 colon is 109%; in the test on HT29 colon it was 110%; with SNB-75 CNS, 97.2%; with SNB-19 CNS, 108%; in the test with U251 CNS it was 112%; with PC-3 prostate, 97.3%. Moreover, the growth is 106% with SK-MEL-5 melanoma, 110% with UACC-62 melanoma, 114% in the test with LOX IMVI melanoma and 120% in the test on SK-MEL-28 melanoma.

In the case of `Cc1ccc(NC(=O)c2[nH]c(SCCN(C)C)nc2-c2ccc(F)cc2)cc1Nc1ccc2ncn(C)c(=O)c2c1`, the growth in the test on HCT-15 colon was 65.4%; with HT29 colon, 21.4%; in the test with SNB-75 CNS it was 66%; with SNB-19 CNS it was 92.4%; in the test with U251 CNS it was 66.6%; in the test with PC-3 prostate, 88.5%. Besides, the growth in the test with SK-MEL-5 melanoma is 30.8%; with UACC-62 melanoma, 12.5%; in the test on LOX IMVI melanoma it was 28%; in the test on SK-MEL-28 melanoma, 16.5%.

For `CCNS(=O)(=O)c1ccc(C)cc1`, the growth is 98.5% with HCT-15 colon; 117% with HT29 colon; 85.2% in the test on SNB-75 CNS; 103% in the test on SNB-19 CNS; 105% in the test on U251 CNS; 95.7% in the test on PC-3 prostate. Also, the growth with SK-MEL-5 melanoma was 140%; in the test with UACC-62 melanoma, 106%; in the test with LOX IMVI melanoma, 100%; in the test with SK-MEL-28 melanoma it was 115%.

`Cc1ccc(CSCc2ccc(C(=O)NC3CC3)o2)cc1`: the growth is 37.7% in the test on HCT-15 colon; 27.9% in the test with HT29 colon; 86% with SNB-75 CNS; 98.8% in the test with SNB-19 CNS; 56.4% with U251 CNS; 74.2% with PC-3 prostate. The growth with SK-MEL-5 melanoma was 57.3%; in the test on UACC-62 melanoma, 50.5%; with LOX IMVI melanoma, 58.2%; in the test on SK-MEL-28 melanoma it was 100%.

For `Nc1ccc(C(OC(=O)c2cc3ccccc3c(Cc3c(O)c(C(=O)OC(c4ccc(N)cc4)(c4ccc(N)cc4)c4ccc(N)cc4)cc4ccccc34)c2O)(c2ccc(N)cc2)c2ccc(N)cc2)cc1`, the growth with HCT-15 colon is 49.6%; in the test on HT29 colon, 8.68% (active); in the test with SNB-75 CNS, 8.57% (active); in the test on SNB-19 CNS, 19%; with U251 CNS it was 11.2%; in the test on PC-3 prostate, -3.26% (active). Also, the growth is -47.1% (active) in the test with SK-MEL-5 melanoma, 10.7% with UACC-62 melanoma, 24% with LOX IMVI melanoma and 33.9% in the test with SK-MEL-28 melanoma.

Take `COc1ccc(C2=CC(c3ccc(OC)cc3Br)N3C=CSC3=N2)cc1` (stereo not given): the growth in the test with HCT-15 colon was 27.5%; in the test on HT29 colon, -6.33% (active); in the test with SNB-75 CNS, 63.7%; in the test with SNB-19 CNS, 62.3%; in the test on U251 CNS, 37.2%; in the test with PC-3 prostate, 50.4%. Also, the growth with SK-MEL-5 melanoma was 78.7%; with UACC-62 melanoma, 71.2%; in the test with LOX IMVI melanoma it was 16.6%; with SK-MEL-28 melanoma it was 84%.

As for `COc1ccc(Sc2[nH]c(C=O)c3ccccc23)cc1`, the growth in the test on HCT-15 colon is 63.1%; with HT29 colon it was 19.4%; in the test on SNB-75 CNS, 6.71% (active); in the test on SNB-19 CNS, 77.6%; with U251 CNS, 76.6%; in the test on PC-3 prostate, 45%. For the same compound, the growth in the test with SK-MEL-5 melanoma was 70.1%; in the test on UACC-62 melanoma, 46.7%; with LOX IMVI melanoma it was 70.3%; in the test on SK-MEL-28 melanoma it was 81.9%.

For the compound `COc1ccc(-c2nc(-c3cc(OC)cc(OC)c3)[nH]c2-c2ccc(OC)cc2)cc1`, the growth in the test on HCT-15 colon is 45.3%; in the test with HT29 colon it was 17.3%; with SNB-75 CNS it was 86.1%; in the test with SNB-19 CNS, 61.2%; with U251 CNS, 45.6%; with PC-3 prostate, 27.5%. For the same compound, the growth in the test on SK-MEL-5 melanoma is 14.9%; with UACC-62 melanoma it was 37%; with LOX IMVI melanoma, 61.3%; in the test on SK-MEL-28 melanoma it was 67.4%.

Regarding `COc1cc(/C=C2\C(=O)Nc3ccc(N(C)C)cc32)cc(OC)c1OC`, the growth is 17% in the test on HCT-15 colon; 9.36% (active) in the test on HT29 colon; -17.1% (active) with SNB-75 CNS; 36.2% in the test with SNB-19 CNS; 11.4% in the test with U251 CNS; 35% in the test on PC-3 prostate. Further, the growth with SK-MEL-5 melanoma was 21.5%; in the test on UACC-62 melanoma, -0.443% (active); in the test on LOX IMVI melanoma, 32.8%; in the test with SK-MEL-28 melanoma, 43.4%.

For `COC(=O)c1cc2oc(/C=N/NC(=O)c3cc4oc(-c5cccc(C(F)(F)F)c5)cc4[nH]3)cc2n1Cc1ccccc1`, the growth was 98.1% with HCT-15 colon; 104% in the test with HT29 colon; 84.4% in the test on SNB-75 CNS; 112% in the test on SNB-19 CNS; 101% in the test with U251 CNS; 90.3% with PC-3 prostate. The growth with SK-MEL-5 melanoma is 108%; in the test on UACC-62 melanoma, 83.4%; with LOX IMVI melanoma, 97.6%; in the test on SK-MEL-28 melanoma, 113%.

For `CN(C)CCOc1nc2c3cccnc3cc(-c3cccc(Cl)c3)c2c2ncccc12`, the growth with HCT-15 colon was -10.9% (active); in the test on HT29 colon it was 1.5% (active); with SNB-75 CNS, 38.2%; in the test with SNB-19 CNS, 26.4%; in the test on U251 CNS, 11.2%; with PC-3 prostate, 22.4%. In addition, the growth in the test on SK-MEL-5 melanoma was 1.23% (active); with UACC-62 melanoma, -75.6% (active); with LOX IMVI melanoma it was -94.5% (active); in the test with SK-MEL-28 melanoma it was -81.6% (active).

The values above are taken from PubChem BioAssay (NCI).
